# Hits are enriched below; roughly 12% of the tested compounds scored in any of these assays.
# BAZ2B inh = inhibitors of human BAZ2B bromodomain | AID 504333 | 360,000 tested, 4.4% active | Potency, µM (top dose mostly 114 µM), inactives show top-dose activity change, negative = inhibition, hits mostly inhibitors | AlphaScreen BAZ2B-H3K14Ac peptide displacement | Q9UIF8; note: % is set by controls: 0 for no effect and ±100 for the full control effect; nearly all actives have a fitted effect of over 60% in size
#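 Protein-peptide AlphaScreen: BAZ2B 50 nM, b-H3K14Ac 50 nM, 1x PBS pH 7.4 + 0.01% Tween-20. Preincubation 30 min RT; cpd 30 min RT (top 110 uM); beads 20 min RT, light-protected.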
# JMJD2A Tudor = inhibitors of human JMJD2A Tudor domain; Potency, µM (doses to about 114 µM), without a hit: at the highest dose activity change, negative = inhibition, most hits filed as inhibitors; 390,000 tested, 4.4% active; AlphaScreen JMJD2A-Tudor / H3K4me3 peptide binding; AID 504339; O75164; note: % is set by controls: 0 for no effect and ±100 for the full control effect; nearly all actives have a fitted effect of over 50% in size
# Target sequence (O75164 whole entry, looked up, the tested form may be a part): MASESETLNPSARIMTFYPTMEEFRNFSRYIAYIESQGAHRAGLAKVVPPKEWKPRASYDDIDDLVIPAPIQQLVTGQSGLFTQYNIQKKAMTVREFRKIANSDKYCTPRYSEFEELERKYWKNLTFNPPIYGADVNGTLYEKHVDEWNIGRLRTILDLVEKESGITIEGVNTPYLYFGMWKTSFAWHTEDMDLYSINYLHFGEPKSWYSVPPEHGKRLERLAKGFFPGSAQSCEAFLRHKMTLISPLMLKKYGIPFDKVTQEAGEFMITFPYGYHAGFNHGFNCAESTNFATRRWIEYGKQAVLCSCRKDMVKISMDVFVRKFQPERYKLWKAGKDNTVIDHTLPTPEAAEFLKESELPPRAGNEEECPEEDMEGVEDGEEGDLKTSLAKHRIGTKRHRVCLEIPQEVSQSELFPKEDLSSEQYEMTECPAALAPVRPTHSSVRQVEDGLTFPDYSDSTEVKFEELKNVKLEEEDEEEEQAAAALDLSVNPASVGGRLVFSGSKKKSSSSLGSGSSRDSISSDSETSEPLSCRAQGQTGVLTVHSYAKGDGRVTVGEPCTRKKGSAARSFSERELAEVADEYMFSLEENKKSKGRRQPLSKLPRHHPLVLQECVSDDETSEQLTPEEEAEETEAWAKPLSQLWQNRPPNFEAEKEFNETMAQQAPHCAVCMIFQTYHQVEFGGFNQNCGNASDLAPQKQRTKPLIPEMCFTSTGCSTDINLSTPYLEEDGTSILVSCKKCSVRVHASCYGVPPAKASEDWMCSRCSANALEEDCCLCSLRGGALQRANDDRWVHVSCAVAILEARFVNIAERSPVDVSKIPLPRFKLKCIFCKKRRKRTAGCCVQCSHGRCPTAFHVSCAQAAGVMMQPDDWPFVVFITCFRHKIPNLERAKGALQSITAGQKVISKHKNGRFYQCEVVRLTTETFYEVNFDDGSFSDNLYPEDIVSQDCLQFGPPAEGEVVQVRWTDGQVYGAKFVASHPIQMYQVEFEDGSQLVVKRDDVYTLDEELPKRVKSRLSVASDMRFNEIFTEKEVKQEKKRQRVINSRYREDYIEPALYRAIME
# Sfp inh = Sfp phosphopantetheinyl transferase inhibition; Q9F4F7; Biochemical Sfp PPTase activity, qHTS; Potency, µM, for the others: largest response in the series, negative = inhibition, usual class: inhibitors; 310,000 tested, 3.5% active; AID 1490;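 note: the enzyme is Sfp with the accession as filed and its product quenches rhodamine fluorescence; 0% = enzyme reaction without inhibitor and -100% = no enzyme wells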
#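 Step 1, compound plus 15 nM Sfp-PPTase, 15 min, room temperature. Step 2, add rhodamine-CoA (5 uM) and BHQ-2-YbbR (12.5 uM). Step 3, read 525/598 nm fluorescence at 0 and 30 min.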
# HP1b binding inh = HP1-beta chromodomain-methylated histone interaction inhibition; AlphaScreen HP1-beta / biotin-H3K9me3 peptide binding; Potency, µM (top dose mostly 114 µM), without a hit: at the top dose activity change, negative = inhibition, actives largely listed as inhibitors; 390,000 tested, 0.56% active; AID 540317; note: nearly all actives have a fitted effect of over 70% in size
#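 AlphaScreen: HP1-beta (50 nM) preformed 30 min with biotin-H3(1-18)K9me3 peptide (50 nM) in PBS pH 7.4, 0.01% Tween-20. Compound added for 30 min at RT, then streptavidin donor/nickel chelate acceptor beads (10 ug/mL) for 30 min.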
# G9a block = blocks human histone lysine methyltransferase G9a; Q96KQ7; G9a H3K9 monomethylation, AlphaScreen, 2 h; Potency, µM (doses to about 102 µM), for inactives: at the top dose activity, negative = inhibition, usual class: inhibitors; 350,000 tested, 8.8% active; AID 504332; note: % is set by controls: 0 for no effect and ±100 for the full control effect; nearly all actives have a fitted effect of over 75% in size
#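 AlphaScreen detection with an anti-monomethyl H3K9 antibody quantified product after a 2 h room-temperature reaction containing 500 nM biotinylated H3K9 peptide, 20 µM SAM and 20 nM enzyme, which had been preincubated 15 min with compound.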
# L3MBTL1 block = L3MBTL1 (human) inhibition; Potency, µM (top dose mostly 57.1 µM), inactives show at the highest dose activity, negative = inhibition, most hits filed as inhibitors; AlphaScreen L3MBTL1–H3K9me1 peptide binding; 230,000 tested, 0.66% active; Q9Y468; note: % is set by controls: 0 for no effect and ±100 for the full control effect; nearly all actives have a fitted effect of over 60% in size
#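 L3MBTL1 (50 nM) pre-complexed 30 min with biotinylated H3(1-15)K9me1 peptide (75 nM), then compounds added for 30 min at room temperature; AlphaScreen streptavidin donor/nickel chelate acceptor beads (10 ug/mL final) read after 30 min dark incubation.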
# * marks the source's active call; other numbers are inactive results; ? = inconclusive; nt = no result given; [ ] = another dose, or the depositor's remark. Calls come from the whole dose curve; as a rule, active = well fitted curve in the direction sought with a large enough effect; inconclusive = small, poorly fitted or top-dose-only effect, or another doubt; inactive = no such curve, though single readings can be large; an effect the other way counts as inactive or inconclusive. Potency is the fitted concentration of half-maximal effect.
SMILES,BAZ2B inh,JMJD2A Tudor,Sfp inh,HP1b binding inh,G9a block,L3MBTL1 block
C=CCn1c(-c2cccc(OC)c2OC)n[nH]c1=S,-29%,7.9µM*,15%,31%,20µM*,-3%
C=C(C(=O)c1ccccc1)C(C)C(=C)C(=O)c1ccccc1,67%,73%,11%,151%,32%[59 µM],28%
CC#CCN1c2ccccc2[C@]23C[C@@H](C(=O)OC)N(S(=O)(=O)c4ccc(OC)cc4)C2=NC(C(=O)OC)=C(C(=O)OC)[C@H]13,nt,nt,-2%,nt,nt,nt
NS(=O)(=O)c1ccc(NC(=O)CN2C(=O)COc3ccc(Cl)cc32)cc1,-38%,?,nt,18%,?,nt
Nc1c(C(=O)NCc2ccc(Cl)cc2)sc2nc3c(c(C(F)(F)F)c12)CCC3,4%,21%,-4%,72%,45µM*,11%
CCOC(=O)c1cc(-c2ccc(F)cc2)n(CCC(=O)NC2CCCCC2)c1C,-6%,-9%,nt,3%,-10%[59 µM],nt
O=C(NCCCN1CCCC1)c1ccc2c(Cl)c3c(nc2c1)CCCC3,-16%,-26%,79µM*,-10%,?,nt
CC1CCCCC12NC(=S)N(c1ccccc1)N2 (stereo not given),-15%,11µM*,18µM*,?,nt,7%
COc1ccc(-c2nc3cncnc3n(-c3ccccc3)c2=O)cc1,nt,nt,-2%,nt,1%[0.501 µM],nt
O=C(NCCSc1c(-c2ccc(Br)cc2)[nH]c2ccccc12)c1ccc(S(=O)(=O)N2CCOCC2)cc1,-4%,-14%,nt,32%,-8%[59 µM],nt
CCSC1=NC2(CCCCC2)Nc2sc3c(c21)CCCC3,?,22µM*,40µM*,?,4.5µM*,nt
O=C(Cn1nnc(-c2ccccc2F)n1)Nc1ccc2c(c1)OCCO2,-38%,-4%,1%,69%,10%,nt
CC(C)(C)c1cc(C(=S)N2CCN(CCO)CC2)cc(C(C)(C)C)c1O,-38%,?,3.2µM*,?,?,-3%[11.4 µM]
C(=N\N1CCN(Cc2ccccc2)CC1)/c1ccccc1,?,-10%[11.4 µM],9%,5%,?,nt
CC(=O)N1c2ccc(S(=O)(=O)N3CCN(c4cc(Cl)ccc4C)CC3)cc2CC1C (stereo not given),-1%,-10%,nt,23%,-14%[59 µM],nt
COc1ccc(C2C(C(=O)c3sc(C)nc3C)=C(O)C(=O)N2CCN(C)C)cc1OC (stereo not given),4%,-9%,-3%,53%,-27%[12.7 µM],1%
Cc1cc(/C=C2/SC(=O)N(CC(=O)N3CCOCC3)C2=O)c(C)n1-c1ccccc1F,-9%,-11%,-23%,39%,-3%[59 µM],-5%
Brc1ccc(/C=N/Nc2ccc3ccccc3n2)cc1,-7%,-20%,?,15%,12%[0.0925 µM],-1%
O=S(=O)(Nc1ccc(N2CCCCC2)cc1)c1ccc(F)c(F)c1,32µM*,?,11%,-37%,13µM*,-14%
Cc1ccc2c(C)c(C(=O)N(Cc3ccc(N(C)C)cc3)Cc3ccco3)oc2c1C,10µM*,18µM*,nt,-25%,11µM*,nt
CCCN1CCN(CCCNC(=O)c2ccc3c(Cl)c4c(nc3c2)CCCC4)CC1,-5%,-24%,-1%,18%,-6%,nt
O=C(CNc1cccc2ccccc12)N/N=C/C=C/c1ccco1,-37%,-25%,-12%,6%,20µM*,?
CNc1sc(C(=O)c2ccccc2F)c(N)c1-c1nc2ccccc2s1,40µM*,50µM*,-30%,?,?,nt
COc1ccc(OC)c(S(=O)(=O)N2CCN3CCCC3C2)c1 (stereo not given),-16%,-19%,7%,19%,-10%,-1%
CC1CCCC(=NNc2ccc3ccccc3n2)C1 (stereo not given),nt,-32%,nt,?,nt,nt
SMILES,BAZ2B inh,JMJD2A Tudor,Sfp inh,HP1b binding inh,G9a block,L3MBTL1 block
Cc1csc(NC(=O)CSc2nnc(Cn3c(=O)sc4ccccc43)n2-c2ccccc2)n1,7%,-13%,79µM*,44%,?,-11%
CC1(C)CC(=O)C(C=NCCN2CCN(C(=O)NC34CC5CC(CC(C5)C3)C4)CC2)=C(O)C1,15%,-16%,8%,41%,50µM*,4%
CC1(c2ccccc2)CC(C)(C)N2C(=O)C(=O)c3cccc1c32 (stereo not given),28µM*,?,?,-33%,?,-7%
COc1ccc2[nH]c3c(c2c1)CCN1C(=O)C(CC(=O)NCc2cccc(C(F)(F)F)c2)C[C@H](C(=O)N(C(C)C)C(C)C)[C@@]31C (stereo not given in full),nt,?,nt,-15%,nt,-7%
Cc1ccc(NC(=O)COc2ccc(N(C)C(=O)C(C)(C)C)cc2)cc1S(=O)(=O)N1CCCCC1,nt,-27%,nt,16%,nt,-2%
COc1ccc(-c2cn3c(C)c(C(=O)NCCN4CCOCC4)sc3n2)cc1,?,?,-15%,1%,40µM*,0%
COc1ccc(N2CCN(C(=O)c3[nH]c4ccc(OC)cc4c3C)CC2)cc1,?,28µM*,-6%,?,40µM*,nt
CC(NC(=O)c1ccc(C23CC4CC(CC(C4)C2)C3)cc1)C(=O)O (stereo not given),-1%,-7%,15%,11%,-1%,nt
O=C1Nc2ccccc2C12OCC(COc1ccc(Cl)cc1)O2 (stereo not given),10%,79µM*,9%,-18%,-7%[12.7 µM],nt
O=C(NCc1n[nH]c(=S)n1-c1ccc(Br)cc1)c1ccc(S(=O)(=O)N2CCOCC2)cc1,-5%,?,0%,28%,3.2µM*,nt
Cc1nc(N2CCOCC2)c2c(C(=O)NCCc3ccccc3)c(C)oc2n1,13%[57.1 µM],-5%,nt,27%,-21%[59 µM],nt
CCOc1ccc(/C=C/C(=O)Nc2sc3c(c2C(=O)OC)C(C(=O)OC)CC3)cc1 (stereo not given),?,56µM*,nt,?,1.1µM*,nt
CCC(=O)NC(c1ccccc1OC)c1ccc2cccnc2c1O (stereo not given),25µM*,56µM*,19%,19%,0%[59 µM],?
COc1cccc(CN2CCN(C(c3ccccc3)c3ccccc3)CC2)c1O,35µM*,50µM*,?,?,nt,-6%
Cc1ccccc1C1N(c2nccs2)C(=O)C2CCCN21 (stereo not given),-33%,2%,50µM*,40%,?,nt
CC1CC=CC2C1C(=O)N(Cc1ccccc1)C2c1ccc2ccccc2c1C=Cc1ccccc1 (stereo not given),nt,-15%,?,29%,nt,nt
Cc1cccc(Nc2c([N+](=O)[O-])cc(C(=O)N3CC(=O)Nc4ccccc43)cc2[N+](=O)[O-])c1,?,?,16%,-16%,11µM*,-7%

# Compound activity deposited in PubChem BioAssay by National Center for Advancing Translational Sciences (NCATS).
